Results reported in PubChem BioAssay (EPA / NIEHS).
The source made the active and inactive calls. The calls were made as follows: active = hit-call score of the fitted dose curve at least 0.9, where 1 is the maximum; inactive = score below 0.9.

What was measured:
[1] = molecular target: Bile acid receptor (Homo sapiens) (UniProt Q96RI1); experiment: ATG_IR1_CIS: Attagene CIS-FACTORIAL HepG2 Assay for human Nuclear Receptor Subfamily 1 Group H Member 4 (NR1H4), IR1 submotif (AID 2282946); conditions: IR1 reporter transcription, actives raise or lower the signal
Outline: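 Cells (human HepG2) carry transiently transfected cis-promoter reporter transcription units. Compounds are incubated 24 h, total RNA is reverse-transcribed and amplified, and labelled fragments are resolved by capillary electrophoresis. Curves use DMSO as baseline.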

[2] = ATG_GRE_CIS: Attagene CIS-FACTORIAL HepG2 Assay for human Glucocorticoid Response Elements (GRE) (AID 2282947); conditions: HepG2 GRE cis-reporter, Attagene multiplex mRNA; actives raise or lower the signal
Outline: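 Transient MRTU transfection of human HepG2 liver cells; cis-regulated reporters report endogenous factors. 24 h dosing → RNA isolation → RT-PCR → 6-FAM primer extension → HpaI cut → CE fragment analysis. Bidirectional fit, DMSO negative control.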

[3] = ATG_ISRE_CIS: Attagene CIS-FACTORIAL HepG2 Assay for human Interferon Regulatory Factor 1 (IRF1) binding to an Interferon-Stimulated Response Element (ISRE) (AID 2282948); conditions: HepG2 ISRE cis-reporter (Attagene), mRNA transcription readout; actives raise or lower the signal
Outline: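 Cell-based cis-reporter assay; HepG2; 24 h exposure; reporter mRNA by RT-PCR plus capillary electrophoresis fluorescence; activity in either direction scored relative to DMSO.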

[4] = ATG_M_32_CIS: Attagene CIS-FACTORIAL HepG2 Assay for M32 Transcription Factor (Internal Marker) (AID 2282949); conditions: HepG2 Attagene cis-factorial M32 reporter, mRNA; actives raise or lower the signal;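 also: background control marker of the multiplexed CIS panel rather than a real target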
Outline: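 Fluorescent capillary electrophoresis peaks of HpaI-digested, FAM-labelled RT-PCR reporter products give the signal. Source: transiently transfected human liver HepG2 cells, 24 h after chemical dosing; bidirectional fitting against DMSO.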

[5] = ATG_M_06_CIS: Attagene CIS-FACTORIAL HepG2 Assay for M06 Transcription Factor (Internal Marker) (AID 2282950); conditions: HepG2 Attagene CIS-FACTORIAL M06 internal marker reporter; actives raise or lower the signal
Outline: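 Internal background marker within multiplexed cis-reporter HepG2 system. Cells transiently transfected, dosed 24 h; reporter mRNA measured by RT-PCR, HpaI digestion and capillary electrophoresis. Bidirectional fit relative to DMSO.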

[6] = molecular target: Hypoxia-inducible factor 1-alpha (Homo sapiens) (UniProt Q16665); experiment: ATG_HIF1a_CIS: Attagene CIS-FACTORIAL HepG2 Assay for human Hypoxia Inducible Factor 1 (HIF1A) (AID 2282951); conditions: HepG2 Attagene cis-factorial HIF1a reporter transcription; actives raise or lower the signal
Outline: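 Endogenous-TF cis reporter readout, human HepG2 cells, 24 h incubation; mRNA detected via RT-PCR and capillary electrophoresis fluorescence; DMSO-normalised bidirectional fitting.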

[7] = molecular target: Hepatocyte nuclear factor 6 (Homo sapiens) (UniProt Q9UBC0); experiment: ATG_HNF6_CIS: Attagene CIS-FACTORIAL HepG2 Assay for human Hepatocyte Nuclear Factor 6 (HNF6) (AID 2282952); conditions: HepG2 Attagene cis-factorial HNF6 reporter transcription; actives raise or lower the signal
Outline: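 Cells are HepG2 carrying transiently transfected cis-promoter reporter units. Treatment lasts 24 h, after which reporter transcripts are reverse-transcribed, amplified, FAM-labelled and sized by capillary electrophoresis. DMSO serves as baseline.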

[8] = molecular target: Heat shock factor protein 1 (Homo sapiens) (UniProt Q00613); experiment: ATG_HSE_CIS: Attagene CIS-FACTORIAL HepG2 Assay for human Heat Shock Transcription Factor 1 (HSE) (AID 2282953); conditions: HepG2 HSE cis-reporter, Attagene RNA transcription; actives raise or lower the signal
Outline: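 HepG2 cells transfected with cis-promoter reporter units sensing endogenous transcription factor activity; reporter mRNA quantified 24 h post-dose by RT-PCR and capillary electrophoresis of 6-FAM-labelled products. Bidirectional fitting against DMSO.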

[9] = ATG_MRE_CIS: Attagene CIS-FACTORIAL HepG2 Assay for human Metal Responsive Element (MRE) (AID 2282954); conditions: HepG2 MRE cis-reporter transcription, Attagene multiplex; actives raise or lower the signal
Outline: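 Transient MRTU transfection of HepG2 (FuGene 6); 24 h dosing; total RNA → oligo(dT) RT, PCR, 6-FAM primer extension, HpaI cut, CE. Bidirectional fit vs DMSO.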

[10] = ATG_PBREM_CIS: Attagene CIS-FACTORIAL HepG2 Assay for human Phenobarbital-responsive Enhancer Module (PBREM) (AID 2282955); conditions: HepG2 PBREM cis-reporter, Attagene multiplexed transcription; actives raise or lower the signal
Outline: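 Readout: reporter mRNA, fluorescent RT-PCR fragments separated by capillary electrophoresis. System: HepG2 transiently transfected with cis-regulated reporter units. Exposure: 24 h. Analysis: bidirectional, DMSO baseline.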

Bile acid receptor (Homo sapiens), sequence (Q96RI1 whole entry, looked up, the tested form may be a part): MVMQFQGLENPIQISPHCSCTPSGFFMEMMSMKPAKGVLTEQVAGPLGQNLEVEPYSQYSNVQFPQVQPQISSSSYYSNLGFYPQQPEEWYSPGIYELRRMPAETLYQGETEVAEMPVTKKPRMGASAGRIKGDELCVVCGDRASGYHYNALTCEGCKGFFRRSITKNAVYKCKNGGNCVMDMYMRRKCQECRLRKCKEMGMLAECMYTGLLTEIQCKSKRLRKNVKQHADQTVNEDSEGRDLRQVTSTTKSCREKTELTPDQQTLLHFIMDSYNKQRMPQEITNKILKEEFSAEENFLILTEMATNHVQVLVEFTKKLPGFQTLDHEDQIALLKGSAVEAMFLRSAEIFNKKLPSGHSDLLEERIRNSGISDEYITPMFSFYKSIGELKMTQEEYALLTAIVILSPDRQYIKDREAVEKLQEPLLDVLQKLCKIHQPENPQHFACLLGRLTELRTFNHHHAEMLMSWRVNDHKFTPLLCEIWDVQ
Hypoxia-inducible factor 1-alpha (Homo sapiens), sequence (Q16665 whole entry, looked up): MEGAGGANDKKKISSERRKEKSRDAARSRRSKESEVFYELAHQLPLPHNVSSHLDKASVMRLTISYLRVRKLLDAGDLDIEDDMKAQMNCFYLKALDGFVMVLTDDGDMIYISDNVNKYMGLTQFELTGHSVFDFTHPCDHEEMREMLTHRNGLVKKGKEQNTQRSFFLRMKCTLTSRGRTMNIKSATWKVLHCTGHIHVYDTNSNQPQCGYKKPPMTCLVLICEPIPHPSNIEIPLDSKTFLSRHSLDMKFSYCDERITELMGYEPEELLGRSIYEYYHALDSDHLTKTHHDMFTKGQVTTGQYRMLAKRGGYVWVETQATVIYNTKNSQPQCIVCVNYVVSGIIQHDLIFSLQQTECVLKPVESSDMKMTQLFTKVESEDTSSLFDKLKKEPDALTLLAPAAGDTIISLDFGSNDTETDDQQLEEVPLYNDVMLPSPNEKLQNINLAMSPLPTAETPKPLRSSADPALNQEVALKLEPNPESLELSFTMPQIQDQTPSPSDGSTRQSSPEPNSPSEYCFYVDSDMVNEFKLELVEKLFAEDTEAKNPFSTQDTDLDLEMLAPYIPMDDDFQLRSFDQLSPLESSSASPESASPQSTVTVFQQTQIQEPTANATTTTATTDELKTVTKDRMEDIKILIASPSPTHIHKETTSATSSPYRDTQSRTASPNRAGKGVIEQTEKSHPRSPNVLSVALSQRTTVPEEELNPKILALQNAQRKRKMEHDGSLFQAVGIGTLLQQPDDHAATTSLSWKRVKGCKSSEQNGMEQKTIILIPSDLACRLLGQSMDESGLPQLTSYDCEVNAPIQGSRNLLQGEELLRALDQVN
Heat shock factor protein 1 (Homo sapiens), sequence (Q00613 whole entry, looked up): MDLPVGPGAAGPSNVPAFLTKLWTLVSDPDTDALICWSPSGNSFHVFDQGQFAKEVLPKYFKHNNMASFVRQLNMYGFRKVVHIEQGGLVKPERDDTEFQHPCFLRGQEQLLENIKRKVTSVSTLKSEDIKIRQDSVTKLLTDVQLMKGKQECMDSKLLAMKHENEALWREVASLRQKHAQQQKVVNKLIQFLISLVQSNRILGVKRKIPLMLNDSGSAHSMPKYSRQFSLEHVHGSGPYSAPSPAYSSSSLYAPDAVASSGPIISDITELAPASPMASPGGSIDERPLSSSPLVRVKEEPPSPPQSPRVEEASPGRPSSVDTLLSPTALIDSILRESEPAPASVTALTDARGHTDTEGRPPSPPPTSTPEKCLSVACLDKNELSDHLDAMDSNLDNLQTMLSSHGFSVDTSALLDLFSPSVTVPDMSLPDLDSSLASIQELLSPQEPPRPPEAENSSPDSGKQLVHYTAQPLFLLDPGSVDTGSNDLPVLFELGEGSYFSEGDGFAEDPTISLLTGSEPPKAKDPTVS
Hepatocyte nuclear factor 6 (Homo sapiens), sequence (Q9UBC0 whole entry, looked up): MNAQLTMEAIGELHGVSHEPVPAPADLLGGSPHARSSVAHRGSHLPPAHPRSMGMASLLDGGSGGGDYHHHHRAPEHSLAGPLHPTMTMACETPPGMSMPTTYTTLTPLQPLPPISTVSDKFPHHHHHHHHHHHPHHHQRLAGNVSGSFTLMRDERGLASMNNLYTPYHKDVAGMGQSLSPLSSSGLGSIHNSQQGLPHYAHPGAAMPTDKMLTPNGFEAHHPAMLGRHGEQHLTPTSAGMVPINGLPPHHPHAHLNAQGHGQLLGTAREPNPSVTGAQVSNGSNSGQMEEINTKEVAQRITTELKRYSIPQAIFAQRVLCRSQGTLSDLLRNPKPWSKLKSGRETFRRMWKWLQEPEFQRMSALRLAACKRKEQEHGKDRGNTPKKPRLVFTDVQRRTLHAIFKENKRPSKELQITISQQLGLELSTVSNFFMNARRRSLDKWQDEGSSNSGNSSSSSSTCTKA

SMILES | outcome [1] | outcome [2] | outcome [3] | outcome [4] | outcome [5] | outcome [6] | outcome [7] | outcome [8] | outcome [9] | outcome [10] | AC50 [3] | AC50 [8] | AC50 [9] | AC50 [6]
Nc1ccc(Cl)c([N+](=O)[O-])c1 | inactive | inactive | inactive | inactive | inactive | inactive | inactive | inactive |  |  |  |  |  | 
CCCC(C)=O | inactive | inactive | inactive | inactive | inactive | inactive | inactive | inactive | inactive | inactive |  |  |  | 
OCC#CCO | inactive | inactive | inactive | inactive | inactive | inactive | inactive | inactive | inactive |  |  |  |  | 
CCCCCCC(C)(C)S | inactive | inactive | inactive | inactive | inactive | inactive | inactive | inactive | inactive | inactive |  |  |  | 
CC(C)c1ccccc1O | inactive | inactive | inactive | inactive | inactive | inactive | inactive | inactive | inactive |  |  |  |  | 
CCC(C)=O | inactive | inactive | inactive | inactive | inactive | inactive | inactive | inactive |  |  |  |  |  | 
CCCCCC(C=O)=Cc1ccccc1 | inactive | inactive |  | inactive | inactive | inactive | inactive |  | inactive | inactive | 160 µM (active) | 173 µM (active) |  | 
O=C(Nc1ccc([N+](=O)[O-])cc1)Nc1ccc([N+](=O)[O-])cc1 (tested in a mixture with another compound) | inactive | inactive | inactive | inactive | inactive | inactive | inactive | inactive | inactive |  |  |  |  | 
CC(C)(C)OC(=O)c1ccc(O)cc1 | inactive | inactive | inactive | inactive | inactive | inactive | inactive |  |  | inactive |  | 159 µM (active) | 100 µM (active) | 
CS(=O)(=O)c1ccc(C2=C(c3ccccc3)C(=O)OC2)cc1 | inactive | inactive | inactive | inactive | inactive | inactive | inactive | inactive | inactive | inactive |  |  |  | 
Cc1ccc(S(N)(=O)=O)cc1 | inactive | inactive | inactive | inactive | inactive | inactive | inactive | inactive | inactive |  |  |  |  | 
OCCCCC(O)CO (stereo not given) | inactive | inactive | inactive | inactive | inactive |  | inactive | inactive |  |  |  |  |  | 23.2 µM (active)
C=C(C)C(=O)OCC(CC)(COC(=O)C(=C)C)COC(=O)C(=C)C | inactive | inactive | inactive | inactive | inactive | inactive | inactive | inactive | inactive | inactive |  |  |  | 
